Assay results: PubChem BioAssay AID1117293 (Broad Institute, 2014)
Potency and affinity values are given separately. Results filed as inconclusive are left out. Where a call stands in place of a potency, no number is given. Active and inactive are the calls of the source.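 Rule for the calls: active = cytotoxic in every repeat run, with fitted half-maximal concentration at most twice the top tested dose; inconclusive = runs disagree, or flat partial drop, or poor curve fit; inactive = inactive in every run.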

Test: HEK293T cell cytotoxicity, dose response, cytotoxicity control, CellTiter-Glo luminescence, dry powder, set 20 (AID 1117293)
Conditions: HEK293T viability, CellTiter-Glo ATP luminescence, 72 h; series mostly up to 26 µM

Row | SMILES | outcome
1 | O=S(=O)(O)c1ccc(N2N=C(c3ccccc3)CC2c2ccccc2)cc1 (centres undefined) | inactive
2 | COc1ccc(C(=O)O)cc1S(=O)(=O)Nc1cc(C(F)(F)F)ccc1N1CCN(C(C)=O)CC1 | inactive
3 | CC(=O)N1CCN(C(=O)C2(NC(=O)Nc3ccc(F)cc3)CCCCC2)CC1 | inactive
4 | COc1ccc(C(=O)O)cc1S(=O)(=O)Nc1cc(C(F)(F)F)ccc1N1CCOCC1 | inactive
5 | Cc1ccc(NC(=O)NC2(C(=O)N3CCNCC3)CCCCC2)cc1 | inactive
6 | O=S(=O)(Nc1cc(C(F)(F)F)ccc1N1CCCCC1)c1ccc(F)cc1 | inactive
7 | COc1ccc(C(=O)O)cc1S(=O)(=O)Nc1cc(C(F)(F)F)ccc1N1CCCCC1 | inactive
8 | COc1cccc(NC(=O)NC2(C(=O)N3CCN(C(C)=O)CC3)CCCCC2)c1 | inactive
9 | O=[N+]([O-])c1ccc(S(=O)(=O)Nc2cc(C(F)(F)F)ccc2N2CCCCC2)c([N+](=O)[O-])c1 | inactive
10 | COc1ccc(S(=O)(=O)Nc2cc(C(F)(F)F)ccc2N2CCCCC2)cc1 | inactive
11 | CC(=O)N1CCN(C(=O)C2(NC(=O)Nc3cccc(C(F)(F)F)c3)CCCCC2)CC1 | inactive
12 | CC(=O)N1CCN(C(=O)C2(NC(=O)Nc3ccc(C)cc3)CC2)CC1 | inactive
13 | CC(=O)N1CCN(C(=O)C2(NC(=O)Nc3ccc(C(C)C)cc3)CCCCC2)CC1 | inactive
14 | COc1ccc(C(=O)O)cc1S(=O)(=O)N1CCN(c2ccc(C(F)(F)F)cc2N)CC1 | inactive
15 | CC(=O)N1CCN(C(=O)C(C)(C)NC(=O)Nc2ccc(C)cc2)CC1 | inactive
16 | Cc1ccc(NC(=O)NC2(C(=O)N3CCOCC3)CCCCC2)cc1 | inactive
17 | O=S(=O)(Nc1cc(C(F)(F)F)ccc1N1CCCCC1)c1ccc(Cl)cc1 | inactive
18 | COc1ccc(C(=O)Nc2cc(C(F)(F)F)ccc2N2CCOCC2)cc1S(=O)(=O)O | inactive
19 | CC(=O)N1CCN(C(=O)C2(NC(=O)Nc3ccc(C(F)(F)F)cc3)CCCC2)CC1 | inactive
20 | CC(=O)N1CCN(C(=O)C2(NC(=O)Nc3ccccc3F)CCCCC2)CC1 | inactive
21 | COc1ccc(C(=O)O)cc1S(=O)(=O)Nc1cccc(N2CCCCC2)c1C(F)(F)F | inactive
22 | COc1ccc(C(=O)O)cc1S(=O)(=O)Nc1cc(C(F)(F)F)ccc1N(C)C | inactive
23 | CC(=O)N1CCN(C(=O)C2CCCN2C(=O)Nc2ccc(C)cc2)CC1 (centres undefined) | inactive
24 | COc1ccc(C(=O)Nc2cc(F)ccc2N2CCCCC2)cc1S(=O)(=O)O | inactive
